Legend:
[1] = test system: E18 rat cortical neuron-glia co-culture; assay: fiber score / MBP score (myelination specific beyond OL differentiation) (ratio); higher = more myelination-specific MBP alignment; settings: treatment time: 8 days (DIV5-DIV13)
Procedure, shortened: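 Library compounds were applied at 1 or 5 µM in myelination medium, DIV5 to DIV13, to primary E18 rat cortical co-cultures grown at 20,000 cells/well in 96-well plates. After 4 % paraformaldehyde fixation and MBP/Olig2/DAPI immunostaining, four 10X fields per well in duplicate wells were scored. Each value is continuous MBP fiber length per Olig2+ nucleus divided by thresholded MBP area × intensity per Olig2+ nucleus.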

[2] = test system: E18 rat cortical neuron-glia co-culture; assay: myelination (MBP fiber length per Olig2+ nucleus), % of 1 µM DAPT response (DMSO = 0) (% of DAPT); higher = more myelination, active = 50 or more; settings: treatment time: 8 days (DIV5-DIV13)
Procedure, shortened: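 Library compounds at 1 or 5 µM in myelination medium were applied from DIV5 to DIV13 to papain-dissociated E18 rat cortical co-cultures seeded at 20,000 cells/well on poly-d-lysine/laminin 96-well plates. Fixed cells (4 % paraformaldehyde) were immunostained for MBP and Olig2 with DAPI, and four 10X fields were analysed in each duplicate well. Continuous straight MBP fiber length per Olig2+ nucleus was set to 0 for 0.1 % DMSO and to 100 for a 1 µM positive control.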

SMILES	fiber score / MBP score ([1]; 1 µM)	fiber score / MBP score ([1]; 5 µM)	myelination ([2]; 1 µM)	myelination ([2]; 5 µM)
CCOC(=O)[C@@]1(CCCCCCOc2ccc(Cl)cc2)CO1 [Etomoxir]	0.693	0.645	-31 (inactive)	-26.2 (inactive)
CCCCCCCCCCC[C@@H](C[C@@H]1OC(=O)[C@H]1CCCCCC)OC(=O)[C@H](CC(C)C)NC=O [Orlistat]	0.69	0.913	-34.7 (inactive)	38.7 (inactive)
Clc1ccccc1CN1CCc2sccc2C1 [Ticlopidine]	0.477	0.662	-18.3 (inactive)	-14.2 (inactive)
CN1C2CCCC1CC(NC(=O)c1nn(C)c3ccccc13)C2 (stereo unspecified) [Granisetron]	0.781	1.1	-10.7 (inactive)	1.32 (inactive)
COc1cc(CNC(=O)CCCC/C=C\C(C)C)ccc1O [Zucapsaicin]	0.875	1.51	-19.7 (inactive)	98.2 (active)
N=C(N)NC(=O)c1nc(Cl)c(N)nc1N [Amiloride]	0.887	0.827	-12.4 (inactive)	16.9 (inactive)
CCCC(CCC)C(=O)O [Valproic Acid]	0.837	0.944	-6.19 (inactive)	-3.27 (inactive)
CN1CCc2cc(Cl)c(O)cc2C(c2ccccc2)C1 (stereo unspecified)	0.959	0.975	-8.8 (inactive)	-9.82 (inactive)
CCC(=O)NS(=O)(=O)c1ccc(-c2c(-c3ccccc3)noc2C)cc1 [Parecoxib]	0.57	1.01	-22.9 (inactive)	1.22 (inactive)
C[C@@H]1C[C@H]2[C@@H]3C[C@H](F)C4=CC(=O)C=C[C@]4(C)[C@@]3(F)[C@@H](O)C[C@]2(C)[C@@]1(O)C(=O)SCF [Fluticasone]	0.729	0.694	-47.4 (inactive)	-24.8 (inactive)
COc1ccc(-c2cc(=O)c3c(OC)c(OC)c(OC)c(OC)c3o2)cc1OC [Nobiletin]	1.28	1.16	-36.3 (inactive)	-46.5 (inactive)
CC(=O)NS(=O)(=O)c1ccc(N)cc1 [Sulfacetamide]	0.746	1.2	-10.6 (inactive)	1.76 (inactive)
CC(=O)S[C@@H]1CC2=CC(=O)CC[C@]2(C)[C@H]2CC[C@@]3(C)[C@@H](CC[C@@]34CCC(=O)O4)[C@H]12 [Spironolactone]	0.765	1.22	-5.5 (inactive)	6.33 (inactive)
NC1CCN(c2cccc(Cl)n2)CC1	1.09	0.551	4.32 (inactive)	-35 (inactive)
COc1cc2nc(N3CCN(C(=O)c4ccco4)CC3)nc(N)c2cc1OC [Prazosin]	0.568	1	-38.1 (inactive)	3.87 (inactive)
CCCc1c(OCCCCc2nnn[nH]2)ccc(C(C)=O)c1O	0.683	1	-11.5 (inactive)	1.2 (inactive)
CC(C)Oc1ccc2c(=O)c(-c3ccccc3)coc2c1 [Ipriflavone]	0.908	0.957	-8.04 (inactive)	-7.62 (inactive)
CN(C)C(=O)C(CCN1CCC(O)(c2ccc(Cl)cc2)CC1)(c1ccccc1)c1ccccc1 [Loperamide]	0.58	0.368	-10.1 (inactive)	-21 (inactive)
CN(C)[C@@H]1C(O)=C(C(N)=O)C(=O)[C@@]2(O)C(O)=C3C(=O)c4c(O)cccc4C[C@H]3C[C@@H]12 [Sancycline]	0.961	0.714	-12.5 (inactive)	-15 (inactive)
COc1ccc2c(c1)c(CC(=O)O)c(C)n2C(=O)c1ccc(Cl)cc1 [Indomethacin]	0.699	0.877	-12.4 (inactive)	-7.64 (inactive)
CC(C)NCC(O)COc1ccc(CC(N)=O)cc1 (stereo unspecified) [Atenolol]	1.03	1.04	2.66 (inactive)	7.87 (inactive)
CC1(C)S[C@@H]2[C@H](NC(=O)[C@H](N)c3ccc(O)cc3)C(=O)N2[C@H]1C(=O)O [Amoxicillin]	0.764	0.761	-18.6 (inactive)	-33.3 (inactive)
CC(C)OC(=O)CCC/C=C\C[C@@H]1[C@@H](CC[C@@H](O)CCc2ccccc2)[C@H](O)C[C@@H]1O [Latanoprost]	0.955	0.853	-8.13 (inactive)	-8.74 (inactive)
C=C1/C(=C\C=C2/CCC[C@]3(C)[C@@H]([C@H](C)/C=C/[C@@H](O)C4CC4)CC[C@@H]23)C[C@@H](O)C[C@@H]1O [Calcipotriene]	0.711	0.6	-43.8 (inactive)	-82.7 (inactive)

— the supplement of paper PMC4840960
